Shown is part of a subset that was picked to be rich in hits.
PTAP-TSG101 blk: TSG101-PTAP interaction inhibition, HIV-1 budding. Q99816. Fluorescence polarization, FITC-PTAP peptide/Tsg101, 20 min. Potency, µM (series often up to 115 µM), most hits filed as inhibitors. 44,000 tested, under 10 active. AID 1347069; also: potency is read from the fitted curve at half-maximal effect; 0% is about no effect
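FITC-labeled PTAP peptide (50 nM final) binding to Tsg101 binding domain (10 uM final) read by fluorescence polarization after 20 min at r.t. in HEPES pH 7.5 buffer. Actives by CRC class, <25 µM.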
B2AR arrestin ag: beta-arrestin recruitment by human beta2-adrenergic receptor ligands | P07550 | HTLA Tango cells, beta-arrestin recruitment, luciferase luminescence, 18 h | Potency, µM (doses to about 46.1 µM), actives largely listed as activators | 44,000 tested, under 10 active | AID 1347077;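 also: potency is read from the fitted curve at half-maximal effect; 0% = DMSO and full agonism = EC100 isoproterenol or metaproterenol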
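Luminescence read-out: arrestin recruitment to recombinant beta2-AR releases tTA, inducing luciferase. Cells exposed 18 hr at 37 degrees C to up to 46 microM compound; %Activity from corrected signal, concentration-response curves classified by r2, magnitude and efficacy.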
HTT prom inh: HTT promoter inhibition | HEK293 HTT promoter firefly luciferase reporter, 24 h | Potency, µM (highest dose often 57.5 µM), without a hit: top-dose activity change, negative = inhibition, most hits filed as inhibitors | 48,000 compounds, 0.93% hits | AID 1508623; also: potency is read from the fitted curve at half-maximal effect; nearly all actives have a fitted effect of over 50% in size
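HEK293 Fluc reporter, 2,500 cells/well, 24 h pre-culture; cpds up to 57.5 uM final, 24 h 37 degrees C; Dual-Glo, 10 min RT; normalized vehicle = 0%, zero RLU = -100%.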
GALK inh: GALK (human) enzyme inhibition; P51570; recombinant GALK, Kinase-Glo ATP luminescence, 1 h; Potency, µM (top dose mostly 57.5 µM), without a hit: at the top dose activity, negative = inhibition, most hits filed as inhibitors; 44,000 tested, under 10 active; AID 1347072;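 also: plate controls were full GALK reaction for no effect and reaction lacking GALK for full effect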
Target sequence (P51570 whole entry, looked up): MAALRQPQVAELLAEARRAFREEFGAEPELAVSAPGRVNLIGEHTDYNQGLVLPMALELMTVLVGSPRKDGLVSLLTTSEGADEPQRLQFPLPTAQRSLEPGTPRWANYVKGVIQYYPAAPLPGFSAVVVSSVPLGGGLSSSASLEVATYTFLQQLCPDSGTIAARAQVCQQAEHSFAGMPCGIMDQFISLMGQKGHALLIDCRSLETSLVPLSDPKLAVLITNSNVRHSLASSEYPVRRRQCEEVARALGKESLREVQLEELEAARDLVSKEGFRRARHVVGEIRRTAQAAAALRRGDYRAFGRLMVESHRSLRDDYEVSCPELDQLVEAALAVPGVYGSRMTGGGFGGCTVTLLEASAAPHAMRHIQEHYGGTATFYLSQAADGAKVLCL
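Compounds were pinned into ATP buffer, then GALK-galactose mix was added (final 5 nM enzyme, 35 uM ATP, 100 uM galactose, pH 8.0). After 1 h at room temperature, Kinase-Glo Plus was added and luminescence read.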
HTT-AS act: activators of huntingtin-antisense promoter activity; HEK293 HTT-AS promoter firefly luciferase reporter, 24 h; response scale: percent change from vehicle, -100% = no light; Potency, µM (top dose mostly 57.5 µM), inactives show at the highest dose activity change, positive = activation, actives largely listed as activators; 48,000 compounds, 0.24% hits; also: potency is read from the fitted curve at half-maximal effect; nearly all actives have a fitted effect of over 55% in size
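Firefly luciferase readout (Dual-Glo, 10 min RT) after 24 h, 37 °C compound exposure (final up to 57.5 uM) of HEK293 reporter cells cultured 24 h beforehand; PTC124 at 50 uM final as control inhibitor; activity scaled vehicle 0%, zero RLU -100%.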
NTMT1 inh: blocks human N-terminal methyltransferase 1 activity. Q9BV86. NTMT1 MTase-Glo SAH luminescence, purified enzyme. Potency, µM (series often up to 114 µM), for the others: at the top dose activity change, negative = inhibition, actives largely listed as inhibitors. 59,000 compounds, 2.5% hits;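 also: potency is read from the fitted curve at half-maximal effect; plate controls were DMSO vehicle for no effect and no enzyme for full effect; nearly all actives have a fitted effect of over 65% in size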
Active calls of the source: *; i = inactive; ? = inconclusive; · = not tested or not shown; ! = repeats disagree; [ ] = remark or other dose. Calls follow the shape of the dose curve; as a rule, active = well fitted curve in the direction sought with a large enough effect; inconclusive = small, poorly fitted or top-dose-only effect, or another doubt; inactive = no such curve, though single readings can be large; an effect the other way counts as inactive or inconclusive.

SMILES	PTAP-TSG101 blk	B2AR arrestin ag	HTT prom inh	GALK inh	HTT-AS act	NTMT1 inh
CN1CCC(c2c(O)cc(O)c3c(=O)cc(-c4ccccc4Cl)oc23)C(O)C1 (stereo not given)	·	·	·	·	·	35.5µM*
CCN(Cc1ccccc1)S(=O)(=O)c1cc(C(=O)Nc2cc(Cl)cc(Cl)c2)ccc1F	i	i	25.1µM*	2.0%	-45.4%	10.3%
COc1cccc(NC(=O)CC(=O)Nc2ccc3nc4n(c(=O)c3c2)CCCCC4)c1	i	i	-8.9%	7.4%	-3.1%	-0.1%
CCc1cccc(NS(=O)(=O)c2ccc3c(c2)CC(C)N3C(=O)C2CC2)c1 (stereo not given)	i	i	14.1µM*	2.2%	-78.9%	22.7%
COc1cc(C(=O)NC(c2ccc(Cl)cc2)c2cc(Cl)c3cccnc3c2O)cc(OC)c1OC (stereo not given)	i	i	5.01µM*	-5.1%	-60.8%	4.8%
NC(=O)C1CCN(c2ncnc3c2cnn3-c2cccc(Cl)c2)CC1	i	i	4.47µM*	0.5%	-59.1%	-15.0%
O=C(NCc1cccc(Cl)c1)C1CCN(c2nn3cc(-c4ccc(F)cc4)nc3s2)CC1	i	i	-5.0%	2.4%	0.5%	3.6%
Nc1ccccc1CNc1ccc(S(=O)(=O)Nc2nccs2)cc1	·	·	·	·	·	38.5%
Cc1cc(Nc2nn(-c3ccccc3)c(=O)c3ccccc23)n[nH]1	·	·	·	·	·	5.1%
CC[N+](CC)(CC)CCOc1cccc(OCC[N+](CC)(CC)CC)c1OCC[N+](CC)(CC)CC	·	·	-0.8%	·	-1.1%	8.91µM*!
CN(C)c1ccc(C(CNS(=O)(=O)c2ccc(F)cc2)N2CCCC2)cc1 (stereo not given)	i	i	0.6%	3.9%	-4.4%	89.1µM*
C=C(C)[C@@H]1CC[C@]2(C(=O)O)CC[C@]3(C)C(CCC4[C@]5(C)C(CC[C@]43C)C(C)(C)[C@@H](O)[C@@H]5C(=O)O)C12 (stereo not given in full)	·	·	·	·	·	-14.2%[29.8 µM]
CC(=O)c1ccc(N2CCN(C(=O)Nc3ccc(C(C)C)cc3)CC2)cc1	i	i	22.4µM*	0.2%	-58.5%	-2.2%
COc1ccc2oc(NC3=NC(c4[nH]ncc4Cl)C4=C(CCCC4=O)N3)nc2c1 (stereo not given)	·	·	·	·	·	-7.6%
O=C(Nc1ccc(S(=O)(=O)Nc2nccs2)cc1)C1CCC2(CCC2)CC1	·	·	·	·	·	8.2%
COc1ccccc1N1CCN(CC(O)COc2ccc(C)cc2C(C)(C)C)CC1 (stereo not given)	i	i	?	0.0%	-27.4%	?
O=C1OC2(c3ccccc31)c1cc(Br)c(O)c(Br)c1Oc1c2cc(Br)c(O)c1Br	·	·	1.6%	·	-10.4%	50.1µM*
Cc1ccc(C)c(N2CCN(CCCNC(=O)c3ccc4nc(N5CCC(C)CC5)sc4c3)CC2)c1	i	i	-84.4%	6.1%	?	?
Nc1c(S(=O)(=O)c2ccccc2)c2nc3ccccc3nc2n1-c1ccc(F)cc1	·	·	·	·	·	-15.7%[57.5 µM]
Cc1ccc(C)c(NS(=O)(=O)c2ccc3c4c(cccc24)C(=O)N3)c1	i	i	?	0.0%	-65.1%	44.7µM*
Cc1cnc(-c2ccccc2C(C)C)nc1NCc1ccc(C(N)=O)cc1	·	·	·	·	·	9.8%
S=P(N1CC1)(N1CC1)N1CC1	·	·	-4.8%	·	-7.4%	15.8µM*!
COc1c(CCC(=O)O)cccc1O[C@@H]1O[C@H](CO)[C@@H](O)[C@H](O)[C@H]1O	·	·	·	·	·	9.0%[29.8 µM]
Cc1ccc(/C=C/C(=O)Nc2ccc3nc(N4CCC(C)CC4)cc(C)c3c2)cc1	i	i	-7.9%	6.3%	-8.4%	89.1µM*
Cc1c(C(=O)Nc2cccc(C(F)(F)F)c2)sc2nc3n(c(=O)c12)CCCC3	i	i	-15.1%	-4.5%	-9.9%	8.4%
COCC(=O)NCC=Cc1ccc2ncnc(Nc3ccc(Oc4ccc(C)nc4)c(C)c3)c2c1	·	·	?	·	-26.3%	?

Assay outcomes from PubChem.
